# Test results published in PubChem BioAssay (NCI).
# This is part of a sample that, as a whole, favours compounds with a hit. Of some 79,000 tested, about 15% had one in any assay. The source made the active and inactive calls. No stated cut-off is given here; in the data, active means growth inhibition above about 70%; inactive means the rest. *1 amine or outer side, *2 acyl side, *3 side chain or, on linkers, in order; H or OH if unused. Where a SMILES comes first, the peptide text is derived from it. The star is where a group is joined. Trt = c1ccc(C(c2ccccc2)(c2ccccc2)*)cc1; γGlu = O=C(O)[CH](CCC(=O)[*:2])N[*:1]; Cbz = O=C(OCc1ccccc1)*; Bz = O=C(c1ccccc1)*; NHOH = ON*
# Assay: NCI Yeast Anticancer Drug Screen. Data for the bub3 strain (AID 167)
# Settings: S. cerevisiae bub3 mutant strain, at 50.0 µM, stronger effect = higher value
# Outline: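 Mutant yeast screening strain plus compound; vehicle-treated cultures serve as the 0% inhibition reference.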
row,SMILES,growth inhibition
1,NCCSCCN,13.2% (inactive)
2,NC(CCC(=O)NC(CCC(=O)NO)C(=O)NCC(=O)O)C(=O)O (stereo not given) (γGlu-Glu(NHOH)-Gly-OH; configuration not given here),-4.85% (inactive)
3,O=c1ccn2n1Cc1ccccc1C2,-6.05% (inactive)
4,Cn1c(C=O)cc2c(Cl)nccc21,-10.1% (inactive)
5,CC(=O)Nc1ccc[n+](CC(=O)c2ccc(F)cc2)c1,-5.45% (inactive)
6,CCOC(=O)C1C=CC(C)N(C(=O)OCC)N1C(=O)OCC (stereo not given),49.9% (inactive)
7,Nc1nc(-c2ccco2)cc(-c2ccc(CO)o2)n1,16% (inactive)
8,O=C1NC(Cc2cccc(I)c2)C(=O)N1c1ccccc1 (stereo not given),16.4% (inactive)
9,CCOC(=O)C(=O)C1C(=O)Nc2ccccc21 (stereo not given),-18.4% (inactive)
10,CN(C)C1Cc2ccccc2C1OC(=O)c1ccccc1 (stereo not given),14.6% (inactive)
11,O=S(=O)(c1ccc(Br)cc1)S(=O)(=O)c1ccc(Br)cc1,23.2% (inactive)
12,CCc1cc2c(cc1C(=O)/C=C\c1cccc3ccccc13)C(C)(C)CCC2(C)C,-3.5% (inactive)
13,CC(=O)/C=C1/NC(C(=O)c2ccccc2)=CNC1c1ccccc1 (stereo not given),9.95% (inactive)
14,CCOC(=O)CCC(NC(=O)c1ccc(NC)c([N+](=O)[O-])c1)C(=O)OCC (stereo not given),4% (inactive)
15,Cc1ccc(S(=O)(=O)OCCOCCOc2ccc(C(C)(C)CC(C)(C)C)cc2)cc1,3.8% (inactive)
16,ONC1=Nc2ccccc2C(=S)N2CSCC12 (stereo not given),-21.6% (inactive)
17,CCCCN(C(C)=O)c1ccccc1,-9.4% (inactive)
18,O=C1OC(c2cccc(Cl)c2)=N/C1=C\c1ccc(Cl)cc1,7.5% (inactive)
19,CC(=O)N1CCC(=O)/C(=C/c2ccccc2)C1,17.6% (inactive)
20,Cc1cccc(NN)c1,23.3% (inactive)

row,SMILES,growth inhibition
1,CCCCCCCC/C=C/CCCCCC1CCCC(C)N1 (stereo not given),-11.2% (inactive)
2,Nc1ncnc2c1cnn2Cc1ccccc1,21.2% (inactive)
3,C/C(=N/NS(=O)(=O)c1ccc(N)cc1)c1ccccc1,-41.4% (inactive)
4,COc1cc([N+](=O)[O-])ccc1NC(=O)Nc1ccc(Cl)cc1[N+](=O)[O-],29.4% (inactive)
5,CCOC(=O)Oc1ccc(C(=O)Oc2cc(Cl)c(Cl)cc2Cl)cc1OC,-13.9% (inactive)
6,Cc1ccccc1C(=O)NNC(=O)c1cccc2ccccc12,0.45% (inactive)
7,Cc1cc(S(=O)(=O)Nc2nc3ccccc3[nH]2)c(S)cc1Cl,5.55% (inactive)
8,O=C1NCC/C1=C\c1ccc(Cl)c(Cl)c1,-7.7% (inactive)
9,CCCCc1ccc(Nc2nc(SC)c3[nH]cnc3n2)cc1,29.7% (inactive)
10,CC(=O)Nc1cc2c(s1)CCC1CC(=O)NN=C21 (stereo not given),-9.35% (inactive)
11,CC(=O)c1ccc2c(ccc3ccccc32)c1O,-2.45% (inactive)
12,CC(C)c1nnc(NC(=O)CSC(=S)N2CCOCC2)s1,-16.6% (inactive)
13,COC(=O)C(CSC(=O)c1ccccc1)NC(=O)CNC(=O)CNC(=O)C(CCCCNC(=O)OCc1ccccc1)NC(=O)CNC(=O)C(CSC(c1ccccc1)(c1ccccc1)c1ccccc1)NC(=O)OCc1ccccc1 (stereo not given) (Cbz-C(Trt)GK(Cbz)GGC(Bz)-OMe; configuration not given here),-53.1% (inactive)
14,CC1=CC2=C(OCO1)C(=O)c1ccccc1C2=O,44.3% (inactive)
15,C=C1CCC2(C)CCC3(C)C(CCC4C5(C)CCC(OC(C)=O)C(C)(C)C5CCC43C)C2C1C (stereo not given),-5.15% (inactive)
16,CNCc1ccccc1,-19.8% (inactive)
17,NC(=S)N/N=C(\Cc1nc2ccc(Cl)cc2[nH]c1=O)C(=O)Nc1ccc(Cl)cc1,-15.4% (inactive)
18,O=C(OCC(OC(=O)c1ccccc1)C(OC(=O)c1ccccc1)C(OC(=O)c1ccccc1)C(COC(=O)c1ccccc1)OC(=O)c1ccccc1)c1ccccc1 (stereo not given),-5.45% (inactive)
19,COC(=O)C1CC(c2ccc(Cl)cc2)=NO1 (stereo not given),1.5% (inactive)
20,CCN(CC)C1=CC(=O)C(N(CC)CC)=CC1=O,13.1% (inactive)

# Assay: NCI Yeast Anticancer Drug Screen. Data for the mlh1 rad18 strain (AID 175)
# Settings: S. cerevisiae mlh1 rad18 strain growth inhibition; at 50.0 µM; stronger effect = higher value
# Outline: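 Read-out is yeast growth inhibition, calculated against vehicle-only controls. The compound was applied to a strain engineered with DNA damage repair alterations.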
row,SMILES,growth inhibition
1,NCCSCCN,8.15% (inactive)
2,NC(CCC(=O)NC(CCC(=O)NO)C(=O)NCC(=O)O)C(=O)O (stereo not given) (γGlu-Glu(NHOH)-Gly-OH; configuration not given here),-42.5% (inactive)
3,O=c1ccn2n1Cc1ccccc1C2,-20.6% (inactive)
4,Cn1c(C=O)cc2c(Cl)nccc21,-1.15% (inactive)
5,CC(=O)Nc1ccc[n+](CC(=O)c2ccc(F)cc2)c1,8.65% (inactive)
6,CCOC(=O)C1C=CC(C)N(C(=O)OCC)N1C(=O)OCC (stereo not given),-13.7% (inactive)
7,Nc1nc(-c2ccco2)cc(-c2ccc(CO)o2)n1,3.9% (inactive)
8,O=C1NC(Cc2cccc(I)c2)C(=O)N1c1ccccc1 (stereo not given),29.4% (inactive)
9,CCOC(=O)C(=O)C1C(=O)Nc2ccccc21 (stereo not given),-12.6% (inactive)
10,CN(C)C1Cc2ccccc2C1OC(=O)c1ccccc1 (stereo not given),37.1% (inactive)
11,O=S(=O)(c1ccc(Br)cc1)S(=O)(=O)c1ccc(Br)cc1,-16.1% (inactive)
12,CCc1cc2c(cc1C(=O)/C=C\c1cccc3ccccc13)C(C)(C)CCC2(C)C,15% (inactive)
13,CC(=O)/C=C1/NC(C(=O)c2ccccc2)=CNC1c1ccccc1 (stereo not given),18.8% (inactive)
14,CCOC(=O)CCC(NC(=O)c1ccc(NC)c([N+](=O)[O-])c1)C(=O)OCC (stereo not given),0.8% (inactive)
15,Cc1ccc(S(=O)(=O)OCCOCCOc2ccc(C(C)(C)CC(C)(C)C)cc2)cc1,27% (inactive)
16,ONC1=Nc2ccccc2C(=S)N2CSCC12 (stereo not given),15.9% (inactive)
17,CCCCN(C(C)=O)c1ccccc1,1.1% (inactive)
18,O=C1OC(c2cccc(Cl)c2)=N/C1=C\c1ccc(Cl)cc1,0.6% (inactive)
19,CC(=O)N1CCC(=O)/C(=C/c2ccccc2)C1,44% (inactive)
20,Cc1cccc(NN)c1,32.9% (inactive)

row,SMILES,growth inhibition
1,CCCCCCCC/C=C/CCCCCC1CCCC(C)N1 (stereo not given),-2.55% (inactive)
2,Nc1ncnc2c1cnn2Cc1ccccc1,2.35% (inactive)
3,C/C(=N/NS(=O)(=O)c1ccc(N)cc1)c1ccccc1,-17.8% (inactive)
4,COc1cc([N+](=O)[O-])ccc1NC(=O)Nc1ccc(Cl)cc1[N+](=O)[O-],27.1% (inactive)
5,CCOC(=O)Oc1ccc(C(=O)Oc2cc(Cl)c(Cl)cc2Cl)cc1OC,7% (inactive)
6,Cc1ccccc1C(=O)NNC(=O)c1cccc2ccccc12,6.95% (inactive)
7,Cc1cc(S(=O)(=O)Nc2nc3ccccc3[nH]2)c(S)cc1Cl,40.6% (inactive)
8,O=C1NCC/C1=C\c1ccc(Cl)c(Cl)c1,-13.5% (inactive)
9,CCCCc1ccc(Nc2nc(SC)c3[nH]cnc3n2)cc1,-37.7% (inactive)
10,CC(=O)Nc1cc2c(s1)CCC1CC(=O)NN=C21 (stereo not given),-11.5% (inactive)
11,CC(=O)c1ccc2c(ccc3ccccc32)c1O,0.7% (inactive)
12,CC(C)c1nnc(NC(=O)CSC(=S)N2CCOCC2)s1,-2.25% (inactive)
13,COC(=O)C(CSC(=O)c1ccccc1)NC(=O)CNC(=O)CNC(=O)C(CCCCNC(=O)OCc1ccccc1)NC(=O)CNC(=O)C(CSC(c1ccccc1)(c1ccccc1)c1ccccc1)NC(=O)OCc1ccccc1 (stereo not given) (Cbz-C(Trt)GK(Cbz)GGC(Bz)-OMe; configuration not given here),32.1% (inactive)
14,CC1=CC2=C(OCO1)C(=O)c1ccccc1C2=O,8.95% (inactive)
15,C=C1CCC2(C)CCC3(C)C(CCC4C5(C)CCC(OC(C)=O)C(C)(C)C5CCC43C)C2C1C (stereo not given),26.6% (inactive)
16,CNCc1ccccc1,-3.4% (inactive)
17,NC(=S)N/N=C(\Cc1nc2ccc(Cl)cc2[nH]c1=O)C(=O)Nc1ccc(Cl)cc1,-9.05% (inactive)
18,O=C(OCC(OC(=O)c1ccccc1)C(OC(=O)c1ccccc1)C(OC(=O)c1ccccc1)C(COC(=O)c1ccccc1)OC(=O)c1ccccc1)c1ccccc1 (stereo not given),7.65% (inactive)
19,COC(=O)C1CC(c2ccc(Cl)cc2)=NO1 (stereo not given),47.1% (inactive)
20,CCN(CC)C1=CC(=O)C(N(CC)CC)=CC1=O,2.35% (inactive)
